In the supplement of paper PMC12669032:

Columns and labels:
Assay in all cases: growth AUC relative to DMSO control (median of replicates) (fraction); higher = more growth (less inhibition), active = hit call of the paper
Conditions in all cases: 20 µM; 24 h;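 active = AUC reduced over 20% with Padj below 0.05 in at least 2 of 3 replicates; inactive = otherwise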
Akkermansia muciniphila = system: Akkermansia muciniphila
How it was run: (§1)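 OD600 was recorded every hour for 24 h in anaerobic monocultures of gut bacteria kept at 37 °C in mGAM, seeded at OD600 0.05 and given 20 µM compound in 1% DMSO. The area under each growth curve was scaled to the plate median of solvent-only wells, or to row and column medians for the industrial chemical plate. Before this step, the minimum OD was set to 0. Reported values are medians of three biological replicates run on separate days.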

Bacteroides caccae = system: Bacteroides caccae
How it was run: as §1

Bacteroides clarus = system: Bacteroides clarus
How it was run: as §1

Bacteroides dorei = system: Bacteroides dorei
How it was run: as §1

Bacteroides stercoris = system: Bacteroides stercoris
How it was run: as §1

[1] = system: Bacteroides thetaiotaomicron
How it was run: as §1

Bacteroides uniformis = system: Bacteroides uniformis
How it was run: as §1

[2] = system: Bifidobacterium longum subsp. longum
How it was run: as §1

Clostridium difficile = system: Clostridium difficile
How it was run: as §1

Collinsella aerofaciens = system: Collinsella aerofaciens
How it was run: as §1

Measured: growth AUC

CCCSC(=O)N(CCC)CCC
inactive: Akkermansia muciniphila 0.868 | Bacteroides caccae 0.991 | Bacteroides clarus 0.957 | Bacteroides dorei 1.02 | Bacteroides stercoris 0.946 | [1] 1.01 | Bacteroides uniformis 1.02 | [2] 1.04 | Clostridium difficile 1.01 | Collinsella aerofaciens 0.967

CCCCc1c(C)nc(N(C)C)[nH]c1=O
inactive: Akkermansia muciniphila 0.964 | Bacteroides caccae 1.01 | Bacteroides clarus 0.966 | Bacteroides dorei 0.984 | Bacteroides stercoris 1.03 | [1] 0.989 | Bacteroides uniformis 0.982 | [2] 0.998 | Clostridium difficile 0.997 | Collinsella aerofaciens 1.05

OC(Cn1cncn1)(c1ccc(F)cc1)c1ccccc1F (stereo not given)
inactive: Akkermansia muciniphila 0.876 | Bacteroides caccae 0.976 | Bacteroides clarus 0.971 | Bacteroides dorei 0.988 | Bacteroides stercoris 1 | [1] 0.98 | Bacteroides uniformis 0.999 | [2] 1.21 | Clostridium difficile 1 | Collinsella aerofaciens 0.985

CCOc1ccccc1OS(=O)(=O)NC(=O)Nc1nc(OC)cc(OC)n1
inactive: Akkermansia muciniphila 1.02 | Bacteroides caccae 1.05 | Bacteroides clarus 0.972 | Bacteroides dorei 1.05 | Bacteroides stercoris 0.901 | [1] 1.01 | Bacteroides uniformis 0.993 | [2] 0.967 | Clostridium difficile 1.13 | Collinsella aerofaciens 1.03

COCCOC(=O)C(C#N)(C(=O)c1ccccc1C(F)(F)F)c1ccc(C(C)(C)C)cc1 (stereo not given)
inactive: Akkermansia muciniphila 1.07 | Bacteroides caccae 0.937 | Bacteroides clarus 0.965 | Bacteroides dorei 0.927 | Bacteroides stercoris 0.941 | [1] 1.01 | Bacteroides uniformis 0.942 | [2] 1.01 | Clostridium difficile 0.943 | Collinsella aerofaciens 0.885

CC(Oc1ccc(Oc2ccc(Cl)cc2Cl)cc1)C(=O)O (racemic)
inactive: Akkermansia muciniphila 0.812 | Bacteroides caccae 0.991 | Bacteroides clarus 0.875 | Bacteroides dorei 0.997 | Bacteroides stercoris 0.851 | [1] 0.989 | Bacteroides uniformis 0.98 | [2] 0.903 | Clostridium difficile 1.02 | Collinsella aerofaciens 0.995

C=CCOC(Cn1ccnc1)c1ccc(Cl)cc1Cl.O=S(=O)(O)O (stereo not given)
inactive: Akkermansia muciniphila 0.744 | Bacteroides caccae 0.949 | Bacteroides clarus 0.925 | Bacteroides dorei 1 | Bacteroides stercoris 0.994 | [1] 0.931 | Bacteroides uniformis 0.977 | [2] 0.843 | Clostridium difficile 0.884 | Collinsella aerofaciens 0.845

COP(=S)(OC)Oc1cc(Cl)c(I)cc1Cl
inactive: Akkermansia muciniphila 1.09 | Bacteroides caccae 0.999 | Bacteroides clarus 0.959 | Bacteroides dorei 0.985 | Bacteroides stercoris 1.04 | [1] 0.964 | Bacteroides uniformis 0.954 | [2] 0.918 | Clostridium difficile 0.937 | Collinsella aerofaciens 0.941

COP(=S)(OC)SCn1nnc2ccccc2c1=O
inactive: Akkermansia muciniphila 1.09 | Bacteroides caccae 0.98 | Bacteroides clarus 0.977 | Bacteroides dorei 0.877 | Bacteroides stercoris 0.883 | [1] 0.969 | Bacteroides uniformis 0.986 | [2] 0.949 | Clostridium difficile 0.931 | Collinsella aerofaciens 0.941

CC(Oc1ccc(Oc2ccc(C(F)(F)F)cn2)cc1)C(=O)O (stereo not given)
inactive: Akkermansia muciniphila 1.17 | Bacteroides caccae 0.992 | Bacteroides clarus 1.02 | Bacteroides dorei 0.943 | Bacteroides stercoris 1.04 | [1] 1.01 | Bacteroides uniformis 0.899 | [2] 1.05 | Clostridium difficile 0.917 | Collinsella aerofaciens 0.941

CCOP(=O)(OCC)O/C(=C/Br)c1ccc(Cl)cc1Cl
inactive: Akkermansia muciniphila 1.06 | Bacteroides caccae 0.94 | Bacteroides clarus 0.952 | Bacteroides dorei 0.948 | Bacteroides stercoris 0.879 | [1] 0.89 | Bacteroides uniformis 0.821 | [2] 0.991 | Clostridium difficile 0.978 | Collinsella aerofaciens 1.06

CCOC(=O)CCN(SN(C)C(=O)Oc1cccc2c1OC(C)(C)C2)C(C)C
inactive: Akkermansia muciniphila 1.1 | Bacteroides caccae 1.04 | Bacteroides clarus 0.985 | Bacteroides dorei 1 | Bacteroides stercoris 0.982 | [1] 1.02 | Bacteroides uniformis 1.05 | [2] 1.01 | Clostridium difficile 0.999 | Collinsella aerofaciens 0.978

CCOC(=O)c1ccccc1S(=O)(=O)NC(=O)Nc1nc(Cl)cc(OC)n1
inactive: Akkermansia muciniphila 1.1 | Bacteroides caccae 0.991 | Bacteroides clarus 1.03 | Bacteroides dorei 0.933 | Bacteroides stercoris 0.97 | [1] 1.01 | Bacteroides uniformis 0.962 | [2] 1.4 | Clostridium difficile 1.03 | Collinsella aerofaciens 0.993

CCN(CC)c1nc(C)cc(OP(=S)(OC)OC)n1
inactive: Akkermansia muciniphila 0.948 | Bacteroides caccae 0.979 | Bacteroides clarus 0.974 | Bacteroides dorei 1 | Bacteroides stercoris 0.927 | [1] 0.945 | Bacteroides uniformis 0.976 | [2] 0.967 | Clostridium difficile 1.02 | Collinsella aerofaciens 0.989

CCOP(=S)(OCC)Oc1nc(Cl)c(Cl)cc1Cl
inactive: Akkermansia muciniphila 0.91 | Bacteroides caccae 0.999 | Bacteroides clarus 0.95 | Bacteroides dorei 1.03 | Bacteroides stercoris 1.07 | [1] 0.978 | Bacteroides uniformis 1 | [2] 0.943 | Clostridium difficile 1.01 | Collinsella aerofaciens 0.986

COc1ccc(C(c2ccc(OC)cc2)C(Cl)(Cl)Cl)cc1
inactive: Akkermansia muciniphila 0.973 | Bacteroides caccae 0.92 | Bacteroides clarus 0.849 | Bacteroides dorei 0.926 | Bacteroides uniformis 0.813 | [2] 0.926 | Clostridium difficile 0.988 | Collinsella aerofaciens 0.975
active: Bacteroides stercoris 0.49 | [1] 0.776

Cc1cc(C(C#N)c2ccc(Cl)cc2)c(Cl)cc1NC(=O)c1cc(I)cc(I)c1O (stereo not given)
active: Bacteroides caccae 0.184 | Bacteroides clarus 0.0125 | Bacteroides dorei 0.0106 | Bacteroides stercoris 0.00703 | [1] 0.0104 | Bacteroides uniformis 0.0176 | [2] 0.121 | Clostridium difficile 0.00624 | Collinsella aerofaciens 0.0767
inactive: Akkermansia muciniphila 0.866

C=CCOC(=O)C(C)(C)OC(=O)c1cc(-n2c(=O)cc(C(F)(F)F)n(C)c2=O)ccc1Cl
inactive: Akkermansia muciniphila 1.14 | Bacteroides caccae 0.949 | Bacteroides clarus 1.01 | Bacteroides dorei 0.969 | Bacteroides stercoris 1.09 | [1] 0.974 | Bacteroides uniformis 0.975 | [2] 0.96 | Clostridium difficile 0.964 | Collinsella aerofaciens 0.961

CN(C)C(=O)Nc1ccc(Cl)cc1
inactive: Akkermansia muciniphila 0.948 | Bacteroides caccae 1.02 | Bacteroides clarus 0.971 | Bacteroides dorei 1.01 | Bacteroides stercoris 1.05 | [1] 0.973 | Bacteroides uniformis 1.02 | [2] 0.99 | Clostridium difficile 0.979 | Collinsella aerofaciens 1.03

COc1cc(OC)nc(NC(=O)NS(=O)(=O)c2ncccc2C(F)(F)F)n1
inactive: Akkermansia muciniphila 0.985 | Bacteroides caccae 1.02 | Bacteroides clarus 0.977 | Bacteroides dorei 0.991 | Bacteroides stercoris 0.908 | [1] 1.02 | Bacteroides uniformis 1.02 | [2] 1 | Clostridium difficile 1.02 | Collinsella aerofaciens 0.972

CC(=O)CC(c1ccco1)c1c(O)c2ccccc2oc1=O (stereo not given)
inactive: Akkermansia muciniphila 0.866 | Bacteroides caccae 1.01 | Bacteroides clarus 0.957 | Bacteroides dorei 1 | Bacteroides stercoris 1 | [1] 0.98 | Bacteroides uniformis 0.968 | [2] 0.95 | Clostridium difficile 1.02 | Collinsella aerofaciens 0.967

NCP(=O)(O)O
inactive: Akkermansia muciniphila 1.04 | Bacteroides caccae 1.02 | Bacteroides clarus 1.03 | Bacteroides dorei 1.03 | Bacteroides stercoris 1.17 | [1] 0.982 | Bacteroides uniformis 1.02 | [2] 1.04 | Clostridium difficile 1.06 | Collinsella aerofaciens 1.05

C=C(C)[C@H]1Cc2c(ccc3c2O[C@@H]2COc4cc(OC)c(OC)cc4[C@@H]2C3=O)O1
inactive: Akkermansia muciniphila 1.07 | Bacteroides caccae 0.985 | Bacteroides clarus 0.897 | Bacteroides dorei 0.947 | Bacteroides stercoris 0.735 | [1] 0.965 | Bacteroides uniformis 0.813 | [2] 1 | Clostridium difficile 1.03 | Collinsella aerofaciens 0.987

O=c1ccc(=O)[nH][nH]1
inactive: Akkermansia muciniphila 1.2 | Bacteroides caccae 0.973 | Bacteroides clarus 1.01 | Bacteroides dorei 0.989 | Bacteroides stercoris 0.951 | [1] 1 | Bacteroides uniformis 1.05 | [2] 1.62 | Clostridium difficile 0.954 | Collinsella aerofaciens 0.92

OC(c1ccc(Cl)cc1)(c1cncnc1)c1ccccc1Cl (stereo not given)
active: [1] 0.503 | Bacteroides uniformis 0.632
inactive: Akkermansia muciniphila 0.992 | Bacteroides caccae 0.89 | Bacteroides clarus 0.887 | Bacteroides dorei 0.893 | Bacteroides stercoris 0.686 | [2] 0.921 | Clostridium difficile 1.01 | Collinsella aerofaciens 0.984

CCC(CC)Nc1c([N+](=O)[O-])cc(C)c(C)c1[N+](=O)[O-]
inactive: Akkermansia muciniphila 1.03 | Bacteroides caccae 0.888 | Bacteroides clarus 0.942 | Bacteroides dorei 0.91 | Bacteroides stercoris 0.86 | [1] 0.96 | Bacteroides uniformis 0.954 | [2] 1 | Clostridium difficile 0.962 | Collinsella aerofaciens 0.909

COS(=O)(=O)[O-].Cn1c(-c2ccccc2)cc(-c2ccccc2)[n+]1C
inactive: Akkermansia muciniphila 0.936 | Bacteroides caccae 0.994 | Bacteroides clarus 0.966 | Bacteroides dorei 0.976 | Bacteroides stercoris 0.979 | [1] 0.938 | Bacteroides uniformis 1.01 | [2] 0.925 | Clostridium difficile 1.04 | Collinsella aerofaciens 0.989

CC(C)(C)C(O)C(Oc1ccc(Cl)cc1)n1cncn1 (stereo not given)
inactive: Akkermansia muciniphila 0.947 | Bacteroides caccae 0.985 | Bacteroides clarus 0.996 | Bacteroides dorei 1 | Bacteroides stercoris 1.17 | [1] 0.986 | Bacteroides uniformis 1.04 | [2] 0.943 | Clostridium difficile 1.08 | Collinsella aerofaciens 1.03
